DT40 TDP1 no CPT – qHTS for Inhibitors of human tyrosyl-DNA phosphodiesterase 1 (TDP1): qHTS in cells in absence of CPT. DT40 Tdp1-/- hTDP1 cells, no CPT, ATP luminescence, 48 h. Potency, µM (doses to about 46.2 µM), for inactives: top-dose activity change, negative = growth inhibition, hits mostly inhibitors. actives 15% (n = 420,000); further: potency means the concentration at half of the fitted maximal effect; nearly all actives have a fitted effect of over 55% in size
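No-CPT arm: Tdp1-/-;hTDP1 DT40 cells (400/well) plus compounds, incubated ≥48 hr at 37 °C. Readout CellTiter-Glo luminescence.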
Gal4-VP16 FLuc – inhibits Gal4-VP16 luciferase reporter, ROR gamma counter-screen; Drosophila S2 Gal4-VP16 UAS-luciferase, luminescence, 20 h; Potency, µM (doses to about 53.6 µM), for inactives: at the highest dose activity, negative = inhibition, usual class: inhibitors; actives 3.5% (n = 310,000);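 further: Gal4-VP16 expression switched on by copper sulfate through the metallothionein promoter; potency means the concentration at half of the fitted maximal effect; nearly all actives have a fitted effect of over 50% in size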
LDHA inh – blocks human lactate dehydrogenase A; activity change, % (values are at about 110 or 230 µM); AID 1347041; purified LDHA, NADH/diaphorase-resazurin fluorescence; stronger effect = lower value; P00338; actives 0.15% (n = 480,000); in the data active means activity change below about -30%; inconclusive means mostly about -25% to -30%;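 further: plate controls were DMSO wells for no effect and wells without enzyme for full effect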
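Resorufin fluorescence (ex540/em590), read at 0 and 20 min after diaphorase/resazurin addition, reports the NADH left after a 5 min room-temperature reaction of 2 nM human LDH5 with 0.06 mM NADH and 0.2 mM pyruvate.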
RORg inh – blocks mouse ROR gamma transcriptional activity; P51450; Drosophila S2 Gal4-RORgamma UAS-luciferase reporter, 20 h; Potency, µM (top dose mostly 53.6 µM), for the others: top-dose activity change, negative = inhibition, actives largely listed as inhibitors; actives 5.4% (n = 310,000); AID 2551; further: potency means the concentration at half of the fitted maximal effect; nearly all actives have a fitted effect of over 60% in size
Target sequence (P51450 whole entry, looked up, the tested form may be a part): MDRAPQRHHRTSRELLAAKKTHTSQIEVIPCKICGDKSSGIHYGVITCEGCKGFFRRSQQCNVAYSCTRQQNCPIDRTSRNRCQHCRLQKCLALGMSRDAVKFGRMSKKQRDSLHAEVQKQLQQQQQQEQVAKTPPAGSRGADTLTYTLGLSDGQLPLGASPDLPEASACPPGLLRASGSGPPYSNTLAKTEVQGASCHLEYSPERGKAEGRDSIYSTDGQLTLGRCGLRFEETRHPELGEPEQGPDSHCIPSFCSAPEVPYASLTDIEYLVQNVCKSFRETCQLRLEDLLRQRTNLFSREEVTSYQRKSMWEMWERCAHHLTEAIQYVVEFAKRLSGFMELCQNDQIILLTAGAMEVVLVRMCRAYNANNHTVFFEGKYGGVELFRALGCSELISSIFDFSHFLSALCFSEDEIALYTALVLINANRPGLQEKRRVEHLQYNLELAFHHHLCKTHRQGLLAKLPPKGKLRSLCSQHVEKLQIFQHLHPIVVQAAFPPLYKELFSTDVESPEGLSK
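Drosophila Schneider cells stably carrying a metallothionein-driven Gal4 DBD–ROR gamma fusion and a UAS-Photinus luciferase reporter were exposed to compound for 1 hr, then induced with copper sulfate (700 uM final) for 20 hr at ambient temperature before luminescence reading.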
IL1B secr inh – inhibitors of inflammasome signaling (IL-1 beta secretion). THP-1 LPS/ATP IL-1B secretion, AlphaLISA, 16 h; stronger effect = lower value. activity change, % at 57.5 µM. actives 4.7% (n = 360,000). AID 743279; in the data active means activity change below about -50%; inconclusive means mostly about -30% to -49%
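Secreted IL-1B measured by AlphaLISA bead assay after 16 h compound exposure of THP-1 cells; compounds (final up to 57.5 uM) added 1 h before LPS (250 ng/mL) and ATP (1.25 mM) stimulation; lower signal means less secretion.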
DT40 TDP1 CPT – growth inhibition of DT40 Tdp1-/-;hTDP1 cells with camptothecin (screen for TDP1 inhibitors). chicken DT40 Tdp1-/-;hTDP1 cells + 20 nM CPT, ATP luminescence, 48 h. Potency, µM (titrated, usually from 46.2 µM), for the others: at the highest dose activity change, negative = growth inhibition, actives largely listed as inhibitors. actives 12% (n = 420,000); further: potency means the concentration at half of the fitted maximal effect; nearly all actives have a fitted effect of over 55% in size
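Chicken DT40 Tdp1-/- cells complemented with human TDP1, 400 cells/well, exposed to compounds plus 20 nM camptothecin for at least 48 h at 37 C; viability read as ATP content by CellTiter-Glo luminescence.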
An asterisk follows results filed as active; ? = inconclusive; . = no result given; [ ] = remark or other dose. Rows were chosen to be rich in hits. Some 18% of all compounds tested hit in one or more screens of this group. Unless noted, the call rests on the fitted dose curve; in most records, active means well fitted curve in the direction sought with a large enough effect; inconclusive means small, poorly fitted or top-dose-only effect, or another doubt; inactive means no such curve, though single readings can be large; an effect the other way counts as inactive or inconclusive. Unless noted, on the % scale 0 is the no-effect control and ±100 the full control effect.

SMILES	DT40 TDP1 no CPT	Gal4-VP16 FLuc	LDHA inh	RORg inh	IL1B secr inh	DT40 TDP1 CPT
CCC(C)(Nc1ccc(OC)c(OC)c1)c1nnnn1-c1c(C)cccc1C (stereo not drawn)	.	.	13	.	.	.
CCOc1ccc2[nH]c(=O)c(C(c3nnnn3C3CCCCC3)N3CCN(CC)CC3)cc2c1 (stereo not drawn)	-17%	-1%	4	-2%	2	-28%
CCc1nc(SCC(=O)Nc2ccc(Br)cc2)c2c3c(sc2n1)COC(C)(C)C3	.	.	-7	.	.	.
O=S(=O)(c1cccs1)N1CCN(c2nc(-c3cccs3)nc3ccccc23)CC1	20µM*	.	-5	.	.	?
COc1ccc2oc(-c3ccc(NC(=O)c4ccc(Br)o4)cc3)nc2c1	.	.	1	.	.	.
CCn1ncc(/C=N\NC(=O)c2ccc3c(c2)c(C)c(C)n3Cc2ccccc2)c1C	?	?	-4	?	-12	-29%
Cc1ccc(CNC(=O)CN(C)C(=O)c2ccc3c(c2)nnn3C)cc1	.	.	1	.	.	.
CC(C)(C)OC(=O)N1CCC(c2c(C(=O)NCCCN3CCc4ccccc4C3)cnn2-c2ccccc2)CC1	23µM*	.	-7	.	.	?
C=C(C)CNC(=S)N/N=C1\CC2CC=CC12 (stereo not drawn)	.	.	-5	.	.	.
Nc1nc(CN2CCN(C(=O)c3cccc(C(F)(F)F)c3)CC2)nc2ccccc12	.	.	0	.	.	.
CCc1ccc(CN2CCc3nc(N4CCN(c5ccccc5F)CC4)ncc3C2)cc1	18µM*	.	-1	.	.	?
CCCc1ccc2oc(C(=O)N(C)Cc3cnccn3)c(C)c2c1	?	7%	-8	-12%	12	?
O=C(NCc1cccnc1)N1CCN(S(=O)(=O)c2cc(Cl)ccc2Cl)CC1	.	.	-5	.	.	.
C[C@@]12CCC3[C@@](CC[C@@H]4[C@](C)(C(=O)O)CCC[C@@]34C)(C[C@H]1O)C2 (stereo partly drawn)	2%	0%	-13	-16%	3	0%
CCn1c(NCc2ccco2)nc2c1c(=O)n(C)c(=O)n2C	12µM*	-2%	-1	-31%	-4	?
O=C(/C=C/c1ccc2c(c1)OCO2)c1ccco1	-27%	?	-6	?	-96*	-19%
N#Cc1ccc(/C=C/c2nc3c(ccc4ccccc43)s2)cc1	.	.	6	.	.	.
O=C(Nc1ccc(N2CCOCC2)c(Cl)c1)c1cc(F)c(F)cc1Cl	?	11%	1	-37%	-58*	?
O=C(N/N=C/c1ccc(O)c(Br)c1)c1cc2c(ccc3ccccc32)o1	-4%	-6%	-19	14%	?	?
CCN(CC)S(=O)(=O)c1ccc2c(c1)c(=O)c(C(=O)NCc1ccccc1Cl)cn2C	7.3µM*	.	-2	.	.	9.2µM*
COc1ccc(/C=C(\C#N)C(=O)Nc2cccc(C(F)(F)F)c2)c(OC)c1	.	.	1	.	.	.
Cc1ccc(NC(=O)CN2C(=O)COc3ccc(S(=O)(=O)N4CCCCCC4)cc32)cc1Cl	15µM*	.	-2	.	.	21µM*
CNc1nc(N/N=C/c2cc([N+](=O)[O-])ccc2F)nc(Nc2ccccc2)n1	7.3µM*	.	-1	.	-97*	13µM*
COc1ccc(/C=N/N2CCN(C3c4ccccc4-c4ccccc43)CC2)cc1O	18µM*	-13%	-8	27%	-26	?
COc1cccc2c(SCC(=O)N/N=C/c3ccc(O)cc3O)cc(C)nc12	10µM*	2%	-1	?	-88*	?
SMILES	DT40 TDP1 no CPT	Gal4-VP16 FLuc	LDHA inh	RORg inh	IL1B secr inh	DT40 TDP1 CPT
CN1CCN(C(=O)c2ccc(S(=O)(=O)c3ccc(Br)cc3)cc2)CC1	18µM*	-6%	-4	-2%	6	?
CC(C)NC(=O)NC(=O)COC(=O)CCCSc1nc2ccccc2s1	-7%	6.3µM*	-6	11µM*	22	-4%
N#Cc1ccc(CSC2=NCCCN2)cc1	.	.	9	.	.	.
COc1ccc2c(c1)CCCC(Br)C2=O (stereo not drawn)	3.3µM*	.	34	.	-67*	5.2µM*
COc1ccc(C(C)=O)cc1Br	.	.	4	.	.	.
Cc1ccc2nc(NNC(=O)c3ccc(S(=O)(=O)N4CCc5ccccc5C4)cc3)sc2c1	5.2µM*	-10%	-11	-1%	150	2.9µM*
Cc1ccc(CCNS(=O)(=O)c2ccc3c(c2)NC(=O)C(C)C(=O)N3)cc1 (stereo not drawn)	23µM*	-23%	-2	34%	15	-22%
Cc1ccc(-c2nnc(-c3ccccc3Br)o2)cc1	-17%	?	-4	13µM*	-8	16%
Clc1ccc(-c2nc3ccccc3n2OCc2ccccc2)cc1	21µM*	7%	-2	-32%	11	21µM*
CC(O)[C@H]1CNC(=S)N1CCc1cccc(F)c1 (stereo partly drawn)	-17%	-13%	-5	0%	11	8%
COc1ccc(S(=O)(=O)N2CCC3CC2c2cc(-c4ccc5c(c4)OCO5)ccc23)cc1 (stereo not drawn)	-30%	.	-9	.	33	?
N#CC(=C(O)COC(=O)Cc1c[nH]c2ccccc12)c1nc2ccccc2[nH]1	?	.	3	.	40	2%
O=C(CCNS(=O)(=O)c1cccc2nsnc12)N1CCN(c2ccccn2)CC1	.	7%	.	25%	.	.
N#C/C(=C(/O)c1ccco1)c1nc2ccccc2[nH]1	-17%	?	1	7.1µM*	3	-11%
CCCn1nc(C(=O)N2CCN(c3ccccc3)CC2)c2ccccc2c1=O	.	.	-6	.	.	.
CC(C)c1ccc(/C=N/NC(=O)CN(c2cccc(Cl)c2Cl)S(C)(=O)=O)cc1	?	?	0	-39%	?	29µM*
CCOC(=O)N(C)c1c(CC)nc2c(OCc3ccc(Cl)cc3)cccn12	15µM*	.	3	.	-27	21µM*
Cc1ccc(-n2c(=O)c3ccc(C(=O)NCc4ccco4)cc3n(Cc3ccc(Cl)cc3)c2=O)cc1	6.5µM*	.	-4	.	.	18µM*
CCNC(=S)N1CCN(c2cccc(C(F)(F)F)c2)CC1	13µM*	-10%	-4	?	-25	15µM*
CC(C)(Oc1ccc(Cl)cc1)C(=O)Nc1ccc(-c2nc3ncccc3o2)cc1	18µM*	.	-7	.	.	16µM*
COc1ccc2c(C)c(CC(=O)NC3CCS(=O)(=O)C3)c(=O)oc2c1 (stereo not drawn)	.	.	1	.	.	.
Cc1cccc2c1-c1sc(C(=O)NCCCN3CCCC(C)C3)cc1CO2 (stereo not drawn)	21µM*	-15%	-1	?	-18	?
COc1ccc(OCC(=O)Nc2ccc(C(=O)OCc3cc(=O)n4nc(C)sc4n3)cc2)cc1	21µM*	.	2	.	.	13µM*
CCOC(=O)Cc1csc(NC(=O)c2ccc(C)cc2)n1	?	-4%	-1	-14%	15	-16%
O=C(Nc1ncc([N+](=O)[O-])s1)c1cccs1	10µM*	10µM*	-4	?	9	18µM*
COc1ccc2c(COC(=O)c3ccccc3F)cc(=O)oc2c1	.	.	2	.	.	.
NC(=O)Cn1nc(-c2ccccc2)nc1-c1ccccc1	-8%	.	2	.	14	13%

Bioassay records as filed in PubChem BioAssay.
